# ± gives the standard deviation of the averaged measurements. The full ranking holds about 25,000 sequences; the median of “ln(normalized median fluorescence intensity)” is about 10, and the highest 2% start at about 12. Only a selection was taken, and the highest values are over-represented in it overall.
# Test system: PfAP2-G AP2 domain (GST-tagged)
# Assay: gcPBM binding intensity (ln(normalized median fluorescence intensity)); higher = stronger DNA binding
# Procedure, shortened: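 An Agilent 4 × 180k array of primer-extended double-stranded 36-bp intergenic genomic probes, with negative controls, was incubated for 1 h with GST-tagged P. falciparum DNA-binding domains expressed in E. coli. Alexa488 anti-GST antibody detected bound protein, scanned at 488 nm. Binding intensity is the highest Masliner-normalised natural-log median intensity across replicate spots of either probe orientation.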
row,Sequence,gcPBM binding intensity (ln)
1,ATTTTATATATGTGTTGTACGGTGAACATTTTGATA [XGTACX_site6538],10.8 ± 0.58
2,TAGTATTGTAAAAAAAAAAAAGAAAAAAAAAAAAAA [CACACA_negctrl_site977],9.68 ± 0.15
3,AGGCACGTGTTATATACACACATAATCAAATAAACT [CACACA_site7852],10 ± 0.11
4,ATAACACAAAAAGGGGGTACAATAAAAAAAAAAAAA [XGTACX_site1652],11.5 ± 0.98
5,ATATAAATATAAACATGTACATATATATATATATAT [XGTACX_site2824],11.1 ± 0.69
6,AAAAGAACAATGAAGTGTACTAATAATTATTTATGT [XGTACX_site6649],11.3 ± 0.79
7,TAAAATAAAAATTAAAGTACATATGTATATATATAT [XGTACX_site3984],11.1 ± 0.88
8,ATCTAATAAAAATACACACACATATGATTTGTGAAT [CACACA_site1867],10.1 ± 0.28
9,ATATATATATATATATGTACATATACACATGTGTGC [XGTACX_site168],11.2 ± 0.55
10,CATATTAAGATGTGTACACATTTTTATTTTTTTTTT [CACACA_site4425],11.6 ± 0.93
11,CCCCATTTATCTTAAGCATGCCATGGTTTTAGATAT [TGCATGCA_site24],10.6 ± 0.42
12,AAAACAAACATTACACGTACAAAACAAGTTATAGAC [XGTACX_site6320],11.4 ± 0.74
13,TGGAATAAAAAAAGGAGTACAATTAATTATTCTTAA [XGTACX_site8299],11.8 ± 1.3
14,TTTATTTATTACTAAAGTACTAAATCATATTATTAT [XGTACX_site2574],10.6 ± 0.54
15,AACAATTTTTAAAGGTGTACAATATGTATATAAGAA [XGTACX_site254],11.6 ± 0.93
16,AATACTAAAAAGTGTACACATACATAAAAAATTGCA [CACACA_site5620],11.6 ± 0.87
17,TTATATACATAAAAATGTACTTTTTATAAAATATAT [XGTACX_site8281],11.2 ± 1
18,TTTTAAATTTAGTGTAGTACACTTTTTTCAAATATA [XGTACX_site4659],11.7 ± 1.2
19,AAAAAATATAAAACGAGTACATATATAATAAGCAAA [XGTACX_site1360],11.4 ± 0.82
20,AATTTGTTAATATTTTGTACACATAATATAAAAACA [XGTACX_site2224],11.3 ± 0.89
21,TGGAATAATACGCGTACACACATATAAATATTAATA [CACACA_site6211],11.7 ± 0.91
22,ATTTTTTTTTCTTGTACACACTATTTTATAATTTTA [CACACA_site6102],11.6 ± 0.93

row,Sequence,gcPBM binding intensity (ln)
1,TCTTTAAATTTCTCAACACACAGTTATAAAAAATAA [CACACA_site2856],9.8 ± 0.085
2,AGATAAGATATATACACACACATAAATACGTACAAA [CACACA_site6639],11.6 ± 0.78
3,ATAATTATCATAGGATGTACATATTTATTTTGTATA [XGTACX_site7797],11.2 ± 0.67
4,TGTACAAATATGTACACACACACATATTTATTTATA [CACACA_site6419],11.5 ± 0.95
5,TATAAATAAATGCGTACACACTAATAAAAAAAAAAA [CACACA_site4630],11.6 ± 1.1
6,AATAAAAGTTCACCTGTACACACATATATATATGTA [CACACA_site8500],11.3 ± 0.76
7,ACTGTAAAAGGATTTACACACATATTTACATTTACA [CACACA_site519],10.01 ± 0.021
8,TTATTATGCTGAGTACGTACTTATATAAGAATAGCA [XGTACX_site2955],11.8 ± 1
9,ATATGTATGAAGTGTACACATATATTGTATTTTCTT [CACACA_site5503],11.7 ± 0.91
10,TATTTATAAATTTACACACACACATGTGAACATAAA [CACACA_site1909],10.2 ± 0.14
11,ATATAAATAAATATATGTACACACACAAATATATAC [XGTACX_site3950],11.4 ± 0.73
12,TATAAAAAAAAATGTGGTACATATTTCCATTTTCCA [XGTACX_site4571],11.3 ± 0.76
13,GTATATATGTATATGTGTACACATATTCTTAACTCA [XGTACX_site309],11.6 ± 0.89
14,TATGATTCATAATAGTGTACGTAAAAATTGACTAGA [XGTACX_site5376],11.7 ± 1
15,AAAGTAAAAACACATACATGCATATACACATATAAC [TGCATGCA_site341],9.9 ± 0.12
16,TAACATTAAAATAAAAGTACTTAATAATATTAAGTA [XGTACX_site5920],11.1 ± 0.87
17,ATATAATTACCATATGGTACACACATATATATATGT [XGTACX_site7393],11.3 ± 0.62
18,ATACATATACACATATGTACATATGAAAAGAAAAAT [XGTACX_site6445],11.1 ± 0.64
19,TTAATACCCAGACACACACACACAAAATAAAATACA [CACACA_site7968],10.2 ± 0.4
20,AAAAAAAAAAAAAAAAGTACACACTTTTGCCTACAT [XGTACX_site6583],11.6 ± 0.86
21,TAAAAATATATGTATACACACATATATATATATATA [CACACA_site3951],10 ± 0.38
22,ATTGTTTTTTTTTCTTTGTGGAATGAATGAATATAT [XGTACX_negctrl_site603],10 ± 0.19

row,Sequence,gcPBM binding intensity (ln)
1,TTACACATATTATATATATATAAAAAAAAAAAATAT [CACACA_negctrl_site1684],9.82 ± 0.29
2,CCAACATTTTTTAGAAGTACATTTTTATATTTATTA [XGTACX_site5179],11.3 ± 0.83
3,ACATTCATAAAAAAAAGTACATTTTTTATAAAAGAA [XGTACX_site6197],11.4 ± 0.75
4,TACACACATTACAGATGTACATAAAATTAAAAAAAT [XGTACX_site1804],11.3 ± 0.71
5,GATAAAATATGTTGCCGTACATATTCATATACTTAA [XGTACX_site4776],11 ± 0.62
6,TTTATACACAAAAAATGTACATATATATAATGAATT [XGTACX_site1195],11.2 ± 0.72
7,AAAAAAAAAAAATGTGCACACGCGTACACCCAAAAA [CACACA_site8614],11.7 ± 0.77
8,ATTATATTATATATATGTACATATATATATCATAAT [XGTACX_site1],11.1 ± 0.66
9,TATATTAAAATTTACTGTACTTTTTTTATTTTAAAA [XGTACX_site4077],11.6 ± 1.1
10,GTATATATTTAAACACGTACACAAAACCCAAAAAAT [XGTACX_site8110],11.8 ± 0.96
11,AATTGTACGTAGGGGTATAAAAGCTTAAAAATGGGG [CACACA_negctrl_site1392],11.6 ± 0.91
12,ACATATAAATTGTGTACACATATATATATATTTTTT [CACACA_site5946],11.8 ± 1
13,TATATATATTTTTGAAGTACTTATTACACTAGCATT [XGTACX_site8965],11.2 ± 0.61
14,ATAAATAATATAAATACACACTAAAAAAGATATATA [CACACA_site6397],10.01 ± 0.014
15,ATACATAAATTTTGTACACACAAAAAAAAAAAAGCT [CACACA_site1351],11.2 ± 0.87
16,AAAAATTTATTTAAAAGTACATAAAATAAAGGTGGA [XGTACX_site7591],11.4 ± 0.69
17,TTACAATAAATTATAGTGCAATATTTTATTTAATAT,9.9 ± 0.26
18,TAATTTAAAAATATAAATGTTTCACTTATATATTTT [TGCATGCA_negctrl_site399],9.41 ± 0.27
19,TATGTATAAAAATAATGTACAAAATATATTATATGT [XGTACX_site2794],10.9 ± 0.4
20,ATAAATATCATATATATACACACGTAATACATAATA [CACACA_site4001],9.935 ± 0.092

# Source: the supplement of paper PMC11417369
